For some assays here: Measured potencies and affinities stand elsewhere. The source made the active and inactive calls. Unless noted, how the calls were made is not given here.
Tests used:
[1] = antimalarial activity against Dd2 strain (AID 2302;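 active means growth inhibition above 50% at the single 2 µM test dose, taken to imply half-maximal potency below 2 µM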;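 further: 0% = DMSO untreated growth and 100% = chloroquine plus artemisinin killed control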); details: P. falciparum Dd2 in RBCs, LDH growth readout, 72 h; at 2 µM; stronger effect = higher value
[2] = human hepatoma cell viability loss – ATP luminescence, cytotoxicity control for P. falciparum antimalarial project, primary screen (AID 2303;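 active means inhibition above 50%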;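 further: 0% = DMSO wells and 100% = digitonin-killed cells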); details: HepG2 viability, 24-48 h, at 10 µM, stronger effect = higher value
[3] = molecular target: L-lactate dehydrogenase (Plasmodium falciparum (isolate CDC / Honduras)) (UniProt Q27743); experiment: PfLDH activity inhibition – cell lysate, 3D7 strain, counter-screen for P. falciparum growth inhibition project (AID 2304);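 further: 0% = vehicle and 100% = reference inhibitor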; details: P. falciparum 3D7 crude extract, LDH APAD/NBT absorbance; at 2 µM; stronger effect = higher value
[4] = inhibition of 3D7 malaria parasite growth – strain 3D7 (AID 2306);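 further: 0% = DMSO wells and 100% = chloroquine plus artemisinin control wells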; details: P. falciparum 3D7 erythrocytic growth, LDH absorbance, 72 h; at 2 µM; stronger effect = higher value
[5] = molecular target: Calcium-dependent protein kinase 1 (Plasmodium falciparum (isolate 3D7)) (UniProt P62344); experiment: PfCDPK1 kinase inhibitors, biochemical, TCAMS library (AID 1159585; cut-off not given, nearly all actives have IC50 up to about 0.98 µM;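 further: inhibitors leave more ATP so luminescence rises with inhibition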); details: recombinant PfCDPK1, Kinase-Glo ATP depletion luminescence
[6] = molecular target: Plasmodium falciparum protein kinase 6 (PK6, PF3D7_1337100) (UniProt Q8IDW1); experiment: PfPK6 kinase inhibitors, biochemical, TCAMS library (AID 1159586); details: recombinant PfPK6, Kinase-Glo ATP depletion luminescence
[7] = molecular target: Protein kinase 7 (PK7), Plasmodium falciparum 3D7 (PF3D7_0213400) (UniProt Q7YTF7); experiment: inhibition of Plasmodium PK7 catalytic activity – biochemical, TCAMS antimalarial set, Kinase-Glo luminescence (AID 1159587); details: recombinant PfPK7, Kinase-Glo ATP depletion luminescence
[8] = molecular target: Calcium-dependent protein kinase 4 (Plasmodium falciparum (isolate 3D7)) (UniProt Q8IBS5); experiment: PfCDPK4 kinase inhibitors, biochemical, TCAMS library (AID 1159588; cut-off not given, nearly all actives have IC50 up to about 0.91 µM); details: recombinant PfCDPK4, Kinase-Glo ATP depletion luminescence
Sequence of Calcium-dependent protein kinase 4 (Plasmodium falciparum (isolate 3D7)) (Q8IBS5 whole entry, looked up): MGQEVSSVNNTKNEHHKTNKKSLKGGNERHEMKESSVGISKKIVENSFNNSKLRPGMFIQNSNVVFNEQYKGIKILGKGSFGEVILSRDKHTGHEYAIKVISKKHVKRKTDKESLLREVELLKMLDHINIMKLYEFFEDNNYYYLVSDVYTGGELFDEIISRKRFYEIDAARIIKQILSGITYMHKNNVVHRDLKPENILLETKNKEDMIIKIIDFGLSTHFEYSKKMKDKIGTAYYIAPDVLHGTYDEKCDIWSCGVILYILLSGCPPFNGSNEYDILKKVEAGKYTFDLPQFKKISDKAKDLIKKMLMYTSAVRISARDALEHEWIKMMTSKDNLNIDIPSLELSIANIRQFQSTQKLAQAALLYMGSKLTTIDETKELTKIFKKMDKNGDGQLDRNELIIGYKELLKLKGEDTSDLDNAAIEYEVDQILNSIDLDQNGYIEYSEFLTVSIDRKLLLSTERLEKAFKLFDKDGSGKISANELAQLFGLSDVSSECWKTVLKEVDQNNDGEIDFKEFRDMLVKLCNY

Sequence of Plasmodium falciparum protein kinase 6 (PK6, PF3D7_1337100) (Q8IDW1 1-305): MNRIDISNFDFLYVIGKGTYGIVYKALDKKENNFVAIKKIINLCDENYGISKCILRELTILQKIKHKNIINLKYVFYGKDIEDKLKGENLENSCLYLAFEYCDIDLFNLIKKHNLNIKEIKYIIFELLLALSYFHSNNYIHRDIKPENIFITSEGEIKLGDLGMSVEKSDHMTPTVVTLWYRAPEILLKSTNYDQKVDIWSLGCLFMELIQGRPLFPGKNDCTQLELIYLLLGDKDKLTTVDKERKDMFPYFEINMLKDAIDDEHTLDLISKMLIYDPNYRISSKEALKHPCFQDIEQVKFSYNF
Sequence of Calcium-dependent protein kinase 1 (Plasmodium falciparum (isolate 3D7)) (P62344 whole entry, looked up): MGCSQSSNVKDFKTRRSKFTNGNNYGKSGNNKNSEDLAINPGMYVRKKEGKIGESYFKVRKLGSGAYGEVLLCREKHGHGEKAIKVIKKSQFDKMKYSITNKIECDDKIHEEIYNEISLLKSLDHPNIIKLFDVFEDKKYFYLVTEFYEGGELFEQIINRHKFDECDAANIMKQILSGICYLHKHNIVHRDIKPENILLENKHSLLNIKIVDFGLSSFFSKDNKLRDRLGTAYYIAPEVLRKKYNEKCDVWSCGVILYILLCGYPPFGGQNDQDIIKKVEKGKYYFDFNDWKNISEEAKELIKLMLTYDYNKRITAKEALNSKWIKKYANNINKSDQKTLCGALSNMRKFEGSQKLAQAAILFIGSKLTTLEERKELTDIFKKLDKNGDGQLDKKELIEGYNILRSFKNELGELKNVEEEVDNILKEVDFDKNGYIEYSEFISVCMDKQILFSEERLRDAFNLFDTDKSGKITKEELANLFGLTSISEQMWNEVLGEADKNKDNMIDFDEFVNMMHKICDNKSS
Sequence of Protein kinase 7 (PK7), Plasmodium falciparum 3D7 (PF3D7_0213400) (Q7YTF7 1-343): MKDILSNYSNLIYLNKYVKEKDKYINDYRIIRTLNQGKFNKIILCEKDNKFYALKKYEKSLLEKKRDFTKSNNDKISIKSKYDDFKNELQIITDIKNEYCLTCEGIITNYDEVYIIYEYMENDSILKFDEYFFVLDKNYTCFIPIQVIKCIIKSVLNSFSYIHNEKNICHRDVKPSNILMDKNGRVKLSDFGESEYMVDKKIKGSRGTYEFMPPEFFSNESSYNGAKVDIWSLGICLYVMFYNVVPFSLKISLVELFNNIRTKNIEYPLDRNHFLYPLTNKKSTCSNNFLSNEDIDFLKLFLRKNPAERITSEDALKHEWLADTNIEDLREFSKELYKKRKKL
Sequence of L-lactate dehydrogenase (Plasmodium falciparum (isolate CDC / Honduras)) (Q27743 whole entry, looked up): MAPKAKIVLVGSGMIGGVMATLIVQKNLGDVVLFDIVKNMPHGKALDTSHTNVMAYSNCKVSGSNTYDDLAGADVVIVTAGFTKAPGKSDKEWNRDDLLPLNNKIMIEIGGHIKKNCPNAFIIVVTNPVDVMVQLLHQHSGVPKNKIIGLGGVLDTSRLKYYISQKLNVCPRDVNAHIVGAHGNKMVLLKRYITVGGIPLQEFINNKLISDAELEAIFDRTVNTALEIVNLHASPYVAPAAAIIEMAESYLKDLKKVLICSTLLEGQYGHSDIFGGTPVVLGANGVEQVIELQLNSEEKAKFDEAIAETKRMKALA

SMILES	growth inhibition [1]	inhibition [2]	inhibition [3]	growth inhibition [4]	outcome [5]	outcome [6]	outcome [7]	outcome [8]
NC(=O)c1ccsc1NC(=O)CNC(c1ccccc1)c1ccc(Cl)cc1 (stereo not given)	89% (active)	25% (inactive)	-3% (inactive)	83% (active)	inactive	inactive	inactive	inactive
Cc1cccc2[nH]c(-c3cccc(-c4cccc(NC(=O)CCc5cnc[nH]5)c4)c3)nc12	86% (active)	16% (inactive)	0% (inactive)	102% (active)	inactive	inactive	inactive	inactive
Cc1cccc(-c2cccc(CNc3nc(NCCc4ccc(O)cc4)nc(N4CCNCC4)n3)c2)c1	-3% (inactive)	50% (active)	0% (inactive)	84% (active)	inactive	inactive	inactive	inactive
CCN(CCCN1CCCCC1)c1cc(C)nc(Nc2cc(F)cc(F)c2)n1	64% (active)	15% (inactive)	5% (inactive)	102% (active)	inactive	inactive	inactive	inactive
CCOc1cc2ncnc(Nc3ccc(OCc4c(F)cccc4F)c(OC)c3)c2cc1OCC	60% (active)	7% (inactive)	-2% (inactive)	96% (active)	inactive	inactive	inactive	inactive
Cc1c(Cl)cccc1S(=O)(=O)N1CCCCC(c2ccc(C(F)(F)F)cc2)=N1	91% (active)	15% (inactive)	5% (inactive)	86% (active)	inactive	inactive	inactive	inactive
COc1ccc(Nc2ccnc3cc4ccccc4cc23)cc1	73% (active)	32% (inactive)	3% (inactive)	101% (active)	inactive	inactive	inactive	inactive
CC(=O)Nc1ccc(S(=O)(=O)NC2=NC(C)(C)N(OCc3ccc(Cl)c(Cl)c3)C(N)=N2)cc1	98% (active)	44% (inactive)	2% (inactive)	93% (active)	inactive	inactive	inactive	inactive
CC(=O)N1N=C(c2ccc(F)cc2)Sc2c1nc(C1CCCCC1)n2C(C)=O	9% (inactive)	4% (inactive)	4% (inactive)	92% (active)	inactive	inactive	inactive	inactive
CCc1cn2c3c(cc(C(=O)N[C@@H](Cc4ccccc4)[C@H](O)CNC4CCOCC4)cc13)N(C)S(=O)(=O)C2	98% (active)	13% (inactive)	-1% (inactive)	99% (active)	inactive	inactive	inactive	inactive
Oc1ccccc1CNCc1ccc(-c2cnc(N3CCCC(c4ccccc4)C3)nc2)cc1 (stereo not given)	84% (active)	6% (inactive)	-4% (inactive)	99% (active)	inactive	inactive	inactive	inactive
Nc1nccc2ccc(Oc3ccncc3)cc12	81% (active)	-3% (inactive)	-2% (inactive)	91% (active)	inactive	inactive	inactive	inactive
COc1cc(Nc2ncnc3cc(OC)c(OC)cc23)cc([N+](=O)[O-])c1	6% (inactive)	8% (inactive)	8% (inactive)	97% (active)	inactive	inactive	inactive	inactive
CCOc1ccc2nc(NC(=O)c3csnn3)sc2c1	98% (active)	6% (inactive)	1% (inactive)	100% (active)	inactive	inactive	inactive	inactive
Cc1cccc(C(=O)Nc2ccnc(N(C)CCCN(C)Cc3cccc(C#N)c3)c2)c1	12% (inactive)	1% (inactive)	-2% (inactive)	92% (active)	inactive	inactive	inactive	inactive
CN(C)Cc1ccc(-c2cc3c(Nc4ccc(OCc5cccc(F)c5)c(Cl)c4)ncnc3s2)[nH]1	84% (active)	8% (inactive)	-1% (inactive)	100% (active)	inactive	inactive	inactive	inactive
CCN(CC)CCN(Cc1ccc(-c2ccc(C(F)(F)F)cc2)cc1)C(=O)c1ccc(-c2ccc(C#N)cc2)cc1	31% (inactive)	38% (inactive)	-5% (inactive)	89% (active)	inactive	inactive	inactive	inactive
O=C(/C=C/c1ccc(C(F)(F)F)cc1)NCCCCCN1CCCN(C(=O)Nc2cccc(Cl)c2)CC1	3% (inactive)	16% (inactive)	3% (inactive)	92% (active)	inactive	inactive	inactive	inactive
CCCCN(CCCC)CCCN(CCCN(CCCC)CCCC)c1cc(C)nc(Nc2ccc(Br)cc2)n1	98% (active)	51% (active)	-4% (inactive)	99% (active)	inactive	inactive	inactive	inactive
COc1cccc(Cc2cnc3nc(N)nc(N)c3c2C)c1	76% (active)	57% (active)	0% (inactive)	94% (active)	inactive	inactive	inactive	inactive

SMILES	growth inhibition [1]	inhibition [2]	inhibition [3]	growth inhibition [4]	outcome [5]	outcome [6]	outcome [7]	outcome [8]
CNC(=O)c1cc(S(=O)(=O)N2CCN(c3ccccn3)CC2)c(C)s1	52% (active)	-2% (inactive)	-1% (inactive)	91% (active)	inactive	inactive	inactive	inactive
CN(C)CCCOC(=O)c1cc2cc(-c3ccccc3)ccc2n1S(=O)(=O)Cc1ccccc1	70% (active)	13% (inactive)	-5% (inactive)	101% (active)	inactive	inactive	inactive	inactive
CN(C)Cc1ccc(-c2ccc3ccnc(N)c3c2)cc1	100% (active)	20% (inactive)	-1% (inactive)	100% (active)	inactive	inactive	inactive	inactive
CS(=O)(=O)NCCCNCc1ccc(-c2ccc(-c3nc4ccc(F)cc4[nH]3)cc2)cc1	97% (active)	17% (inactive)	-1% (inactive)	100% (active)	inactive	inactive	inactive	inactive
O=S(=O)(c1c(Cl)cc(Cl)cc1Cl)N1CCCCC(c2ccc(F)c(F)c2)=N1	65% (active)	5% (inactive)	-1% (inactive)	87% (active)	inactive	inactive	inactive	inactive
O=C(O[C@H]1CN[C@H](C#Cc2cc3ncnc(Nc4ccc5c(ccn5S(=O)(=O)c5cccs5)c4)c3s2)C1)N1CCOCC1	48% (inactive)	-4% (inactive)	-1% (inactive)	85% (active)	inactive	inactive	inactive	inactive
CC(C)c1cccc(OCC2CCN(c3ccc(C(=O)Nc4ccccc4)cn3)CC2)c1	90% (active)	9% (inactive)	4% (inactive)	95% (active)	inactive	inactive	inactive	inactive
Cc1cccc2[nH]c(-c3ccc(-c4ccc(NC(=O)Nc5ccc(Cl)cc5)cc4)cc3)nc12	100% (active)	52% (active)	-5% (inactive)	101% (active)	inactive	inactive	inactive	inactive
CN1CCCC(CN2CCN(Cc3ccc(-c4cccc(-c5nc6ccccc6[nH]5)c4)cc3)CC2)C1 (stereo not given)	100% (active)	57% (active)	-3% (inactive)	101% (active)	inactive	inactive	inactive	inactive
O=C(NCc1ccc(F)cc1)c1ccc(N2CCN(c3ccncc3)CC2)cn1	81% (active)	7% (inactive)	-2% (inactive)	98% (active)	inactive	inactive	inactive	inactive
CCc1cn2c3c(cc(C(=O)N[C@@H](Cc4ccccc4)[C@H](O)CNC(C)(C)CCCC(C)C)cc13)N(C)S(=O)(=O)C2	98% (active)	71% (active)	8% (inactive)	98% (active)	inactive	inactive	inactive	inactive
CC(=O)c1cc(N2CCCC2)ccc1N	97% (active)	1% (inactive)	-2% (inactive)	97% (active)	inactive	inactive	inactive	inactive
COc1ccc2ncc(F)c(NC(=O)C3CCC(NCc4cc5c(F)cccc5[nH]4)CC3)c2n1 (stereo not given)	29% (inactive)	39% (inactive)	-1% (inactive)	91% (active)	inactive	inactive	inactive	inactive
COc1ccc2nccc([C@@H](O)CN3CCC(NCc4cnc5snnc5c4)C(F)C3)c2c1 (stereo not given in full)	88% (active)	13% (inactive)	2% (inactive)	83% (active)	inactive	inactive	inactive	inactive
O=c1cc(NCCCNCc2cccc(OC(F)(F)F)c2)[nH]c2ccccc12	72% (active)	-4% (inactive)	-1% (inactive)	97% (active)	inactive	inactive	inactive	inactive
Cc1ccccc1C1CCN(C2CCC(NC(=O)/C=C/c3ccc(Cl)cc3)CC2)CC1 (stereo not given)	25% (inactive)	78% (active)	4% (inactive)	99% (active)	inactive	inactive	inactive	inactive
CC(=O)Nc1ccc(OCCCCN(Cc2ccccc2OC(F)(F)F)c2ccc(C(F)(F)F)c(C#N)c2)c(Cl)c1	96% (active)	11% (inactive)	-2% (inactive)	89% (active)	inactive	inactive	inactive	inactive
O=C(/C=C/c1ccc(Cl)c(Cl)c1)NCCCCCCN1CCN(C(=O)Nc2ccc(OC(F)F)cc2)CC1	15% (inactive)	44% (inactive)	-4% (inactive)	91% (active)	inactive	inactive	inactive	inactive
O=C(/C=C/c1ccc(Cl)c(Cl)c1)NCCCCCN1CCC(C(=O)Nc2ccc(Cl)cc2)CC1	-1% (inactive)	42% (inactive)	8% (inactive)	100% (active)	inactive	inactive	inactive	inactive
Cc1noc(C)c1-c1cccc(CNCc2ccc(-c3cccc(-c4nc5ccc(F)cc5[nH]4)c3)cc2)c1	84% (active)	37% (inactive)	4% (inactive)	102% (active)	inactive	inactive	inactive	inactive
